Assay outcomes deposited in PubChem BioAssay by National Center for Advancing Translational Sciences (NCATS).
This is a sample that favours compounds with a hit; in the whole collection about 19% have one here.
ELG1 DNA repair: qHTS screen for small molecules that inhibit ELG1-dependent DNA repair in human embryonic kidney (HEK293T) cells expressing luciferase-tagged ELG1; Potency, µM (highest dose often 46.1 µM), for inactives: at the highest dose activity change, negative = inhibition, usual class: inhibitors; AID 504467, 2011; HEK293T ELG1-luciferase reporter, luminescence, 16 h; DNA damage induced by 5-fluorouridine; 2.3% of 330,000 active; also: potency is read from the fitted curve at half-maximal effect; nearly all actives have a fitted effect of over 55% in size
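Luminescence from the luciferase reporter, measured 30 min after ONE-Glo reagent at room temperature, was the read-out. Beforehand, 2,000 cells per well were exposed for 16 hr at 37 °C to 5-fluorouridine together with compound or vehicle.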
IL1B secr inh: qHTS for Inhibitors of Inflammasome Signaling: IL-1-beta AlphaLISA Primary Screen | THP-1 LPS/ATP IL-1B secretion, AlphaLISA, 16 h; active compounds read low | activity change, % at 57.5 µM | 4.7% of 360,000 active; in the data active = activity change below about -50%; inconclusive = mostly about -30% to -49%
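Secreted IL-1B measured by AlphaLISA bead assay after 16 h compound exposure of THP-1 cells; compounds (final up to 57.5 uM) added 1 h before LPS (250 ng/mL) and ATP (1.25 mM) stimulation; lower signal means less secretion.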
Giardia killer: Small Molecules that selectively kill Giardia lamblia: qHTS; Giardia lamblia trophozoite viability; activity change, % at 7.66 µM, hits read low; 0.15% of 340,000 active; in the data active = activity change below about -80%; inconclusive = between about -30% and that limit;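 also: parasites exposed to compound for two days anaerobically before the ATP read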
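Trophozoite viability was measured as ATP-dependent luminescence, read 15-30 min after reagent addition. Before that, parasites at 100 cells/well were exposed to compounds for 48 h, anaerobically, at 37 deg C.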
TDP1 block: qHTS Assay for Inhibitors of Tyrosyl-DNA Phosphodiesterase (TDP1); Tyrosyl-DNA phosphodiesterase 1 (Homo sapiens), Q9NUW8; recombinant TDP1, AlphaScreen DNA substrate cleavage; Potency, µM (highest dose often 130 µM), without a hit: at the top dose activity change, negative = inhibition, most hits filed as inhibitors; 0.28% of 350,000 active; AID 485290, 2010; also: potency is read from the fitted curve at half-maximal effect; nearly all actives have a fitted effect of over 40% in size
Target sequence (Q9NUW8 whole entry, looked up): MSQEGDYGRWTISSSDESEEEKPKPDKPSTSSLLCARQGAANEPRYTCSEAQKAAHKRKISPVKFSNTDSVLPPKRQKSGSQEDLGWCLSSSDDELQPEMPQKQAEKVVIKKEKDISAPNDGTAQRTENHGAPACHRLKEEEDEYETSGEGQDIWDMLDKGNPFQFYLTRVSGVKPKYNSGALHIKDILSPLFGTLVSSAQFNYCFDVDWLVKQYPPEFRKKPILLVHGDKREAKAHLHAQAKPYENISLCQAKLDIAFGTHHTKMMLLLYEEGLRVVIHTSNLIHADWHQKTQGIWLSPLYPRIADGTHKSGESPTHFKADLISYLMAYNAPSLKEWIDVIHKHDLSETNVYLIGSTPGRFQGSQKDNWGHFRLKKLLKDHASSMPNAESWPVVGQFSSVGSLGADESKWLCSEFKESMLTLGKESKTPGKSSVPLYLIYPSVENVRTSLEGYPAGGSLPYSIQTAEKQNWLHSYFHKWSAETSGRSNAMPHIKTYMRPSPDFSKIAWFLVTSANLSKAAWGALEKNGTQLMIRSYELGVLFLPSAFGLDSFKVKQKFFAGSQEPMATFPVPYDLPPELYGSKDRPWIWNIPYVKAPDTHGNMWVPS
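Recombinant E. coli-expressed Tdp1 (1 nM) preincubated with compound 15 min at RT, then 5'-biotin/3'-phosphotyrosine-FITC DNA substrate (15 nM) added for 5 min. AlphaScreen beads (10 ug/ml) added, 10 min RT; tyrosine-FITC cleavage read as signal loss.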
TDP1 cell CPT: qHTS for Inhibitors of human tyrosyl-DNA phosphodiesterase 1 (TDP1): qHTS in cells in presence of CPT | AID 686979, 2013 | 12% of 420,000 active | chicken DT40 Tdp1-/-;hTDP1 cells + 20 nM CPT, ATP luminescence, 48 h | Potency, µM (highest dose often 46.2 µM), without a hit: at the top dose activity change, negative = growth inhibition, usual class: inhibitors; also: potency is read from the fitted curve at half-maximal effect; nearly all actives have a fitted effect of over 55% in size
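Chicken DT40 Tdp1-/- cells complemented with human TDP1, 400 cells/well, exposed to compounds plus 20 nM camptothecin for at least 48 h at 37 C; viability read as ATP content by CellTiter-Glo luminescence.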
DT40 TDP1 no CPT: qHTS for Inhibitors of human tyrosyl-DNA phosphodiesterase 1 (TDP1): qHTS in cells in absence of CPT | DT40 Tdp1-/- hTDP1 cells, no CPT, ATP luminescence, 48 h | Potency, µM (doses to about 46.2 µM), for inactives: at the top dose activity change, negative = growth inhibition, hits mostly inhibitors | 15% of 420,000 active | AID 686978, 2013; also: potency is read from the fitted curve at half-maximal effect; nearly all actives have a fitted effect of over 55% in size
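Luminescent ATP content (CellTiter-Glo) served as the growth readout. Knockout chicken DT40 cells expressing human TDP1 were exposed to compounds without camptothecin for a minimum 48 hr at 37 °C.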
* hit, by the source's call; ? = inconclusive; · = no result given; [ ] = remark or other dose. Unless noted, calls follow the shape of the dose curve; as a rule, active = well fitted curve in the direction sought with a large enough effect; inconclusive = small, poorly fitted or top-dose-only effect, or another doubt; inactive = no such curve, though single readings can be large; an effect the other way counts as inactive or inconclusive. % is scaled to controls: 0 for no effect and ±100 for the full control effect.

SMILES | ELG1 DNA repair | IL1B secr inh | Giardia killer | TDP1 block | TDP1 cell CPT | DT40 TDP1 no CPT
COc1ccc(Cc2nnc(SCC(=O)Nc3ccc(N4CCOCC4)cc3)o2)cc1 | -7.7% | -4.7 | 12.6 | 5.1%[0.0935 µM] | -13.5% | -8.8%
OC[C@H]1O[C@H](n2cnc3c(NC4CCCC4)nc(Cl)nc32)[C@@H](O)[C@@H]1O | · | · | · | 12.4%[56.1 µM] | 1.8% | -2.7%
CN1CCN(c2ncnc3c2c(-c2ccccc2)cn3-c2ccc(F)cc2)CC1 | -11.1% | -206.9* | 3.7 | 4.9% | 18.4µM* | 5.17µM*
Cc1ccc(C)c(N2C(=O)CC(Cc3ccccc3)C2=O)c1 (stereo unspecified) | -5.2% | 27.8 | -5.0 | · | -0.8% | -3.9%
Cc1ccc(CNC(=O)c2ccc(-c3nc(CS(=O)(=O)c4ccc(C)cc4)c(C)o3)cc2)cc1 | · | · | · | -2.8% | 13µM* | 7.31µM*
O=[N+]([O-])c1ccc(N/N=C/c2cccc(O)c2O)cc1 | 3.5% | ? | -22.7 | · | ? | 14.6µM*
C=CCn1c(SCC(=O)c2c(N)n(C)c(=O)n(C)c2=O)nnc1-c1ccoc1C | 0.8% | 3.7 | -7.9 | 1.9% | 12.3% | -5.1%
CCc1cccc(NC(=O)c2cc3c(=O)[nH]c4ccccc4c3n2C)c1 | · | · | · | 7.0% | ? | 18.4µM*
CCc1ccc(Nc2cc(C)nc3nc(Cc4ccc(Cl)cc4)nn23)cc1 | · | · | · | 2.3% | 16.4µM* | 9.2µM*
O=C(Nc1ccc(N2CCCCC2)c(S(=O)(=O)Nc2ccccc2Cl)c1)c1cccnc1 | 18.3µM* | ? | -6.2 | 2.7% | -28.4% | ?
CCN(CC(=O)NC(C)C)C(=O)c1ccc(S(=O)(=O)N(C)c2ccccc2OC)cc1 | 15.8% | 10.9 | -4.0 | 10.5% | ? | 14.6µM*
Cc1cccc(C(=O)N(CCc2ccccc2)Cc2ccccc2)c1[N+](=O)[O-] | -12.1% | 0.0 | -23.0 | 1.1% | 10.3µM* | 7.31µM*
CCOc1ccc(CNC(=O)c2ccc3c(c2)sc2nc(-c4ccc(OC)cc4)cn23)cc1 | · | · | · | 0.0% | -3.5% | -17.9%
O=C(COC(=O)CSc1ccc2ccccc2c1Br)NC1CC1 | -2.9% | 3.8 | 2.6 | 0.0% | -2.1% | -20.0%
O=C(C[C@H]1C/C=C\C[C@H](NC(=O)OCC2c3ccccc3-c3ccccc32)C(=O)O[C@@H](c2ccccc2)CNC1=O)NCCO | -1.9% | -8.7 | 7.1 | -0.1% | 9.2µM* | 10.3µM*
Cc1nc(N2CCCC2)c2c(C(=O)Nc3cccc(Cl)c3C)c(C)oc2n1 | · | · | · | -2.1% | ? | ?
O=C(NCCN1CCOCC1)c1cnn(-c2nccc(-c3ccccc3C(F)(F)F)n2)c1C1CC1 | · | · | · | · | 6.3% | -12.6%
O=C(COc1ccc(-c2ccccc2)cc1)N/N=C/c1cc(O)ccc1Br | 3.7% | -95.0* | -6.3 | 3.5% | ? | 16.4µM*
COc1ccc(Nc2nnc(SCC3CCCCO3)s2)cc1 (stereo unspecified) | -2.2% | 0.0 | -5.4 | 5.8% | -1.3% | -2.7%
Cc1ccc(N(Cc2cccs2)C(=O)c2ccccc2Cl)cc1 | · | · | · | -0.5% | 13µM* | 18.4µM*
CCN(CC)S(=O)(=O)c1cc(NC(=O)Cn2cnc3ccccc3c2=O)ccc1C | ? | 1.6 | -18.0 | 2.3% | ? | ?
Clc1ccc(-c2csc(=Nc3ccccc3)n2Cc2ccc3c(c2)OCO3)cc1 | · | · | · | -9.7% | 20.6µM* | 10.3µM*
CCOc1ccc(-c2ccc(/C=C3/C(=N)N4C(C)=CSC4=NC3=O)o2)c([N+](=O)[O-])c1 | 25.9µM* | 12.8 | 18.1 | 1.1% | ? | -113.6%
